Test [1] is described as follows: Nuclear factor erythroid 2-related factor 2/antioxidant responsive element (Nrf2/ARE) small molecule agonists: qHTS cell viability counter screen in human keratinocytes (AID 1919968; active = well fitted curve in the direction sought with a large enough effect in the repeat runs; an effect the other way counts as inactive or inconclusive; also: nearly all actives have a fitted effect of over 55% in size). In short, it runs like this: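 Fluorescence read-out from CellTiter-Fluor after 1 h at 37 C. Wells held HaCaT-derived ARE-luciferase reporter cells (1,500/well) treated 23 h with DMSO-dissolved compounds. Run in the same wells as the luciferase agonist read.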
For orientation: In qHTS, concentration-response curves come from the screen itself.

A short description of test [2]: Nuclear factor erythroid 2-related factor 2/antioxidant responsive element (Nrf2/ARE) small molecule agonists: luciferase reporter gene qHTS assay in human keratinocytes (AID 1919969). Also: nearly all actives have a fitted effect of over 35% in size. Also: potency is read from the fitted curve at half-maximal effect. A general note: A reporter such as luciferase makes a cellular process visible.
Test [3] concerns the target Gonadotropin-releasing hormone receptor (Homo sapiens) (UniProt P30968). The test is described as follows: Human gonadotropin-releasing hormone receptor (GnRHR) small molecule agonists, calcium flux assay in GnRHR-HEK293 cells (AID 1920063). Also: nearly all actives have a fitted effect of over 35% in size. In short, it runs like this: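 Calcium-dye fluorescence, Ex/Em=480/540, recorded every 1 sec over 3 min after compound addition to GnRHR-HEK293 cells. Cells had been seeded 18 hours earlier and dye-loaded for 1 hour at 37 C. Fifteen concentrations, triplicates.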

The target of test [4] is KiSS-1 receptor (Homo sapiens) (UniProt Q969F8). The test is described as follows: Human kisspeptin (KISS1R) small molecule agonists, calcium flux assay in KISS1R-HEK293 cells (AID 1920064; active = well fitted curve in the direction sought with a large enough effect in the repeat runs; an effect the other way counts as inactive or inconclusive). In short, it runs like this:
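Calcium flux read-out: kinetic fluorescence at Ex/Em=480/540, 1 s intervals over 3 min, after pin-tool compound addition to dye-loaded KISS1R-HEK293 cells. Fifteen concentrations, triplicates.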
A general note: Calcium flux is commonly read through the fluorescence of an indicator in the cells.

Test [5] in a line: G protein-coupled receptor (GPCR) small molecule agonists, calcium flux assay: HEK293 wild type cell line counter screen (AID 1920065). The procedure, abridged:
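Agonist mode; 18 h seeding at 37 C, 1 h dye load at 37 C; compounds pinned from DMSO, ATP as positive control; kinetic fluorescence 480/540 nm, 3 min, 1 s reads; 15 concentrations, triplicate.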

A short description of test [6]: p53 small molecule agonists, cell-based qHTS assay with human liver microsomes: qHTS cell viability counter screen (AID 1963579). Also: nearly all actives have a fitted effect of over 45% in size. In short, it runs like this:
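Tox21 library compounds, delivered from DMSO stocks, were tested on p53RE-bla cells together with 0.5 mg/mL human liver microsomes and 0.5 mg/mL NADPH (final) over 16 h at 37 C; CellTiter-Glo luminescence served as the cytotoxicity measure.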

The nature of test [7]: p53 small molecule agonists, cell-based qHTS assay with rat liver microsomes: qHTS cell viability counter screen (AID 1963580). Also: nearly all actives have a fitted effect of over 45% in size. Also: potency is read from the fitted curve at half-maximal effect. The procedure, abridged:
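Rat liver microsome (0.5 mg/mL final) and NADPH (0.5 mg/mL final) co-incubation with compounds for 16 h at 37 C on HCT-116 p53RE-bla cells; cytotoxicity taken from intracellular ATP luminescence.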

Test [8] deals with 5-hydroxytryptamine receptor 2A (Homo sapiens) (UniProt P28223). Description: 5-hydroxytryptamine receptor 2A (HTR2A) small molecule agonists, cell-based qHTS assay (AID 1963587). Also: nearly all actives have a fitted effect of over 30% in size. In short, it runs like this: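 Kinetic calcium-flux fluorescence (2 min, 1 sec intervals) after compound addition in agonist mode. HTR2A-CHO cells were cultured 18 h, then dye-loaded 1 h at 37 C.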
Test [9] addresses Muscarinic acetylcholine receptor M1 (Homo sapiens) (UniProt P11229). Description: Cholinergic receptor muscarinic 1 (CHRM1) small molecule antagonists, cell-based qHTS assay (AID 1963588). Also: nearly all actives have a fitted effect of over 40% in size. The procedure, abridged:
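Compounds were tested at 15 concentrations in three independent runs. Dye-loaded CHRM1-CHO cells were exposed 5 min at room temperature before stimulation by acetylcholine added at 50nM. Intracellular calcium was read kinetically on FDSS for 3 min.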

Test [10] has the same target. Description: Cholinergic receptor muscarinic 1 (CHRM1) small molecule agonists, cell-based qHTS assay (AID 1963589). Also: nearly all actives have a fitted effect of over 35% in size. The procedure, abridged: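 Calcium flux read-out: kinetic fluorescence at 1 sec intervals after pin-tool compound addition to dye-loaded CHRM1-CHO cells (human M1). Agonist mode; 15 concentrations tested in triplicate independent runs.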
A short description of test [11]: cAMP Responsive Elements (CRE) small molecule agonists, cell-based qHTS assay (AID 1963590). The procedure, abridged: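 Beta-lactamase reporter readout: LiveBLAzer B/G FRET substrate, 2 h at room temperature, added after 3 h compound treatment of CRE-bla HEK 293T cells at 37 C/5% CO2.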
Test [12] in a line: cAMP Responsive Elements (CRE) small molecule antagonists, cell-based qHTS assay (AID 1963591; active = well fitted inhibition curve with a large enough effect in the signal ratio in the repeat runs, not every such curve was filed as active; the % refers to the signal ratio). The procedure, abridged:
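HEK293T CRE-bla; 18 h preincubation; compound pin-transfer; NKH477 0.25 uM final, 3 h, 37 C; LiveBLAzer FRET substrate 2 h RT.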

Test [13] concerns the target Beta-2 adrenergic receptor (Homo sapiens) (UniProt P07550). Description: Adrenergic beta2 receptor (ADRB2) small molecule antagonists, cell-based qHTS assay (AID 1963592). Also: series mostly up to about 92 µM; nearly all actives have a fitted effect of over 50% in size. The procedure, abridged: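 Assay format: CHO-ADRB2 cells, 18-20hr seeding at 37C/5% CO2, then compound plus 1nM isoproterenol agonist mix for 0.5hr RT. Homogeneous time-resolved fluorescence cAMP detection after 1hr, expressed as 665/615 nm ratio.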

For test [14] the target is unchanged. The test is described as follows: Adrenergic beta2 receptor (ADRB2) small molecule agonists, cell-based qHTS assay (AID 1963593).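 Also: CHO cells stably overexpressing human ADRB2.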 The procedure, abridged: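 CHO cells stably over-expressing ADRB2 were plated overnight at 37C, then dosed with compounds plus a stimulation mix containing 100uM IBMX and 25uM Ro-20-1724 for 0.5hr at room temperature. cAMP was measured by HTRF competition, 1hr.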

The target of test [15] is D(2) dopamine receptor (Homo sapiens) (UniProt P14416). The test is described as follows: Dopamine D2 receptor (DRD2) small molecule agonists, cell-based qHTS assay (AID 1963594). Also: nearly all actives have a fitted effect of over 35% in size. The procedure, abridged:
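cAMP accumulation in DRD2-HEK293 cells measured by HTRF after 1 h detection; compounds added 10 min before NKH477 (200nM […]) forskolin-analogue stimulation, 30 min at room temperature, with Ro20-1724 present at 0.1 mM final.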

Test [16] shares this target. Description: Dopamine D2 receptor (DRD2) small molecule antagonists, cell-based qHTS assay (AID 1963595; active = well fitted inhibition curve with a large enough effect in the signal ratio in the repeat runs, with a control signal flat; the % refers to the signal ratio). In short, it runs like this:
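HEK293 cells stably expressing DRD2 were preincubated with 0.1 mM Ro20-1724, then with compound for 10 min at room temperature. Cells were stimulated with 200 nM NKH477 plus 12 nM quinpirole for 30 min, and cAMP was read by HTRF.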

Test [17] has as its target 5-hydroxytryptamine receptor 2A (Homo sapiens) (UniProt P28223). The test is described as follows: 5-hydroxytryptamine receptor 2A (HTR2A) small molecule antagonists, cell-based qHTS assay (AID 1963586). Also: nearly all actives have a fitted effect of over 45% in size. In short, it runs like this:
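CHO cells stably expressing human HTR2A were plated for 18 h at 37 C, then loaded with calcium dye for 1 h. Compounds were preincubated 5 min at room temperature before DOI (4 nM solution) was added. Kinetic fluorescence was read for 3 min.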

Test [18] can be described thus: p53 small molecule agonists, cell-based qHTS assay: qHTS cell viability counter screen (AID 1963581). Also: nearly all actives have a fitted effect of over 45% in size. Also: potency is read from the fitted curve at half-maximal effect. The procedure, abridged: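 Cytotoxicity read-out: ATP-based luminescence (CellTiter-Glo, 30 min RT) measured in the same wells as the p53 reporter assay, HCT-116 p53RE-bla cells, 16 h compound exposure at 37 C.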

Where “and” joins values, the source holds several entries; their conditions need not be identical. Identical values can stand only once. Results filed as inconclusive are left out. Some compounds were tested as several samples or in several runs, with calls that do not always agree. Calls of active or inactive are those of the source. Unless noted, calls follow the shape of the full dose curve.

Our source for the Potency values is PubChem BioAssay (Tox21).

Chain of Muscarinic acetylcholine receptor M1 (Homo sapiens) (P11229 whole entry, looked up): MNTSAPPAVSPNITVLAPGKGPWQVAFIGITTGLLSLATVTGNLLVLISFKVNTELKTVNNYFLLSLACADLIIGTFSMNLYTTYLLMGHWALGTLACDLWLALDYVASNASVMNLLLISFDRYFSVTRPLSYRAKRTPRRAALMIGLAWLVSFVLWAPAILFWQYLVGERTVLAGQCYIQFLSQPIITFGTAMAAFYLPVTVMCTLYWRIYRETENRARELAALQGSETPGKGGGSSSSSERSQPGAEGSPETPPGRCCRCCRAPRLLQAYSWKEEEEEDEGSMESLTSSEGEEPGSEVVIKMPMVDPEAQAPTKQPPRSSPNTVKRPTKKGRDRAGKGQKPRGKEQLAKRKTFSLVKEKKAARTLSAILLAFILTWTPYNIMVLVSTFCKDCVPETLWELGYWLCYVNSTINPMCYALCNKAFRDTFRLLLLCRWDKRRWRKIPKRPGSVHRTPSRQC
Chain of 5-hydroxytryptamine receptor 2A (Homo sapiens) (P28223 whole entry, looked up): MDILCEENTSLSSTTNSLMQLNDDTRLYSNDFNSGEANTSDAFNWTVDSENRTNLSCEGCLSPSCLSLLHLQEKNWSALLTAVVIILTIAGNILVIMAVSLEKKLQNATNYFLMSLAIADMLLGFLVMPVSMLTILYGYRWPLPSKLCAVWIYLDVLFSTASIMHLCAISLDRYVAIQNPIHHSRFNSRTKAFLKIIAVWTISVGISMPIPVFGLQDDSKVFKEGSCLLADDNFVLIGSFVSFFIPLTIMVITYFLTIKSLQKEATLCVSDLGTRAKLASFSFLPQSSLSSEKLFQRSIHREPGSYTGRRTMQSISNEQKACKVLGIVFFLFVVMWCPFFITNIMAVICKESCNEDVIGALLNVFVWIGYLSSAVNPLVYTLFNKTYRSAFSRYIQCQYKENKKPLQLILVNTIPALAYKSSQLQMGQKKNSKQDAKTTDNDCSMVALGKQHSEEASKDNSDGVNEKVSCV
Chain of KiSS-1 receptor (Homo sapiens) (Q969F8 whole entry, looked up): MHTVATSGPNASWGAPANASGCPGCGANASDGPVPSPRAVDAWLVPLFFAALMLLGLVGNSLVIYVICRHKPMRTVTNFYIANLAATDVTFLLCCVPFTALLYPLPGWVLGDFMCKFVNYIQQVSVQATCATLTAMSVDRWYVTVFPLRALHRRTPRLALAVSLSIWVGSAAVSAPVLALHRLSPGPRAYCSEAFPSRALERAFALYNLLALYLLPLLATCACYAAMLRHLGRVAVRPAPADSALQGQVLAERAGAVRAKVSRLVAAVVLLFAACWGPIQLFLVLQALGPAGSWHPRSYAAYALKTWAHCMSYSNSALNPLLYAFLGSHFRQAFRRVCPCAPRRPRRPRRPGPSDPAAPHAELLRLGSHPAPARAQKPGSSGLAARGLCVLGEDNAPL
Chain of D(2) dopamine receptor (Homo sapiens) (P14416 whole entry, looked up): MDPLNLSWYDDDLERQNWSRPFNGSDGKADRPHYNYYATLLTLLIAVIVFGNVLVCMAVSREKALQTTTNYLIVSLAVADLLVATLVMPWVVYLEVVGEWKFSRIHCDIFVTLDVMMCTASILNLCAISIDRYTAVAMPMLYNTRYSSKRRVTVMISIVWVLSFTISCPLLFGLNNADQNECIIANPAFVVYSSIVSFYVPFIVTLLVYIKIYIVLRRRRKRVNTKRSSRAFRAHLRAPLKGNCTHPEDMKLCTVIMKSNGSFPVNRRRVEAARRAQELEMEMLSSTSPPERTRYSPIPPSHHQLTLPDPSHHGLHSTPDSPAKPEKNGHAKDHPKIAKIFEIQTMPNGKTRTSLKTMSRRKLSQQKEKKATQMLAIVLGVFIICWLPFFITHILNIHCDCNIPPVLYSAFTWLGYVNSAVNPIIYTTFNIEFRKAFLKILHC
Chain of Beta-2 adrenergic receptor (Homo sapiens) (P07550 whole entry, looked up): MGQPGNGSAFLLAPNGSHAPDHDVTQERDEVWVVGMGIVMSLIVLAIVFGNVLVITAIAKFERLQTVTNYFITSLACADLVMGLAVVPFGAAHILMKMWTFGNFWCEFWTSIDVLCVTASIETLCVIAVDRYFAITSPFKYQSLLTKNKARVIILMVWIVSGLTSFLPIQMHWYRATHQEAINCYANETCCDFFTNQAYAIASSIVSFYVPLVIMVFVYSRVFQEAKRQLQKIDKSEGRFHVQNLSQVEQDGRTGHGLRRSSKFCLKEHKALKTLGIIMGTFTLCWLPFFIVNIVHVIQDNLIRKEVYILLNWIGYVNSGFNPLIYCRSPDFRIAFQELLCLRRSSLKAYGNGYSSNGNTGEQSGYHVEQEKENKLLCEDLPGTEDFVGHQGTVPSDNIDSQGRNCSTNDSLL
Chain of Gonadotropin-releasing hormone receptor (Homo sapiens) (P30968 whole entry, looked up): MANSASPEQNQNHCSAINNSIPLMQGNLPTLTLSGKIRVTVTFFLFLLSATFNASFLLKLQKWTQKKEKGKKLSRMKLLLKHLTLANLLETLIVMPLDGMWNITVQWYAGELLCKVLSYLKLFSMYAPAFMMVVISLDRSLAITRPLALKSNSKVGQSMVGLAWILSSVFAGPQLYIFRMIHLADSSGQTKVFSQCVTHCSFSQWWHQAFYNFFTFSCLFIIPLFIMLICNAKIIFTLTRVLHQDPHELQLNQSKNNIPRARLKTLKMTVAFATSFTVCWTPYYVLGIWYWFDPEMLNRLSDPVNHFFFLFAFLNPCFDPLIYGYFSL

Consider `O=S(=O)(Oc1ccc(Cl)cc1)c1ccc(Cl)cc1`, for which the Potency result in [1], in test [3], in [4], in [5], in test [6] and in [7] was “inactive” throughout. Besides, the Potency result in test [8], in [9], in test [10], in test [11], in test [12] and in test [13] was “inactive” in each case. Also, the Potency result in test [14], in test [15] and in [16] was “inactive” throughout. Also, the Potency in test [2] is 27.7 µM (active) and inactive.

For `Clc1ccccc1-c1nnc(-c2ccccc2Cl)nn1`, the Potency entry in test [1], in test [3], in test [4], in [5], in [6] and in test [7] was “inactive” each time. In addition, the Potency entry in test [17], in [8], in [9], in test [10], in [11] and in test [12] was “inactive” each time. For the same compound, the Potency result in [13], in [14], in test [15] and in test [16] was “inactive” in each case. Also, the Potency in [2] was 19.2 µM (active) and 5.43 µM (active).

Turning to `CN(C)C(=O)Cl`, the Potency entry in [1], in test [2], in test [3], in [4], in [5] and in [6] was “inactive” in each case. Also, the Potency result in test [7], in test [17], in [8], in test [9], in [10] and in [12] was “inactive” each time. Further, the Potency result in [13], in test [14], in test [15] and in test [16] was “inactive” throughout. Also, in test [18], the Potency is 45.7 µM (active) and inactive.

As to `C[N+](C)(C)CC(=O)[O-]`, the Potency result in test [1], in [2], in test [3], in test [4], in test [5] and in test [6] was “inactive” throughout. The Potency entry in test [7], in test [18], in test [17], in [8], in test [9] and in test [10] was “inactive” each time. Also, the Potency entry in test [11], in test [12], in test [14], in test [15] and in test [16] was “inactive” throughout.

In the case of `C#CCN(C)[C@H](C)Cc1ccccc1`, the Potency entry in test [1], in test [2], in test [3], in test [4], in test [5] and in test [6] was “inactive” throughout. Moreover, the Potency entry in [7], in test [18], in test [11], in [12], in test [13] and in test [14] was “inactive” in each case.

As to `COP(=O)(OC)OC=C(Cl)Cl`, the Potency entry in [1], in [3], in [4], in test [5], in [6] and in test [18] was “inactive” throughout. The Potency result in test [11], in [12], in test [13], in test [14], in test [15] and in [16] was “inactive” throughout. The Potency was 55 µM (active) and inactive in [2]; 412 nM (active) and inactive in [7].

In the case of `C[N+](C)(C)CC(=O)O`, the Potency result in [1], in test [2], in test [3], in [4], in test [5] and in test [6] was “inactive” each time. Also, the Potency entry in [7], in [18], in test [17], in test [8], in [9] and in [10] was “inactive” each time. The Potency entry in test [11], in test [13], in test [14], in test [15] and in [16] was “inactive” in each case.

Regarding `CCCC[n+]1ccccc1C`, the Potency entry in test [1], in [2], in test [3], in test [4], in test [5] and in test [6] was “inactive” each time. For the same compound, the Potency entry in [7], in test [18], in test [8], in test [9], in test [11] and in [12] was “inactive” throughout. The Potency entry in [13], in test [14], in test [15] and in test [16] was “inactive” each time.
